# Rab2 wt GTP = changes GTP binding to wildtype dog Rab2A, up or down. AID 760. hit rate 0.19% among 190,000. GTP binding activity, % at 10 µM. GST-Rab2 wt beads, Bodipy-GTP binding, flow cytometry;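 active = GTP binding activity at least 20 points away from 100%, either lowered or raised; inconclusive = signal likely due to the compound's own green fluorescence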;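 also: 0% = beads with excess unlabeled GTP and 100% = no-compound control corrected for plate trend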
# Rac1 wt modul = alters GTP binding to wildtype human Rac1. P63000. GST-Rac1 beads, fluorescent GTP binding, flow cytometry; actives lie on both sides; 0 = cold GTP competed, 100 = untreated. GTP binding activity (% of control), % at 10 µM. hit rate 0.27% among 190,000. AID 757;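 active = GTP binding activity at least 20 points away from the 100% control level, either lower or higher; inconclusive = compound flagged as likely green fluorescent, judged across all proteins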
# Cdc42 wt = modulators (inhibitors or activators) of GTP binding to human Cdc42 wildtype | GST-Cdc42 beads, Bodipy-GTP binding, flow cytometry; actives lie on both sides | hit rate 0.2% among 190,000 | percent activity (GTP binding), % at 10 µM | P60953 | AID 761;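 active = percent activity GTP binding at least 20 points away from the 100% baseline, either down as inhibitor or up as activator; inconclusive = compound flagged as likely green fluorescent from well-wide comparison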;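 also: median bead fluorescence of bound Bodipy-FL-GTP at 100 nM; 0% = excess unlabeled GTP control and 100% = no compound control; below 100% means less GTP binding so inhibitor and above means activator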
# Target sequence (P60953 whole entry, looked up): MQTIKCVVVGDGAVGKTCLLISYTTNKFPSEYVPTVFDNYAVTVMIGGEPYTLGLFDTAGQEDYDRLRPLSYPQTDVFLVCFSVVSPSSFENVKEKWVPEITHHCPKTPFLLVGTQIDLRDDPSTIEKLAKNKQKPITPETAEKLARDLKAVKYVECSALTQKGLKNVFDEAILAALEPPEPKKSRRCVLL
# Rac1 act GTP bind = modulators of GTP binding to human Rac1 activated mutant; GST-Rac1 activated beads, fluorescent GTP binding, flow cytometry; actives lie on both sides; 100% means binding = to untreated wells; percent activity (GTP binding), % at 10 µM; AID 764; P63000; hit rate 0.11% among 190,000;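 active = GTP binding at least 20 percentage points away from the 100% baseline, in either direction, so actives lie on both sides; inconclusive = Compound likely fluorescent itself, or too few beads counted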
# Rab7 wt modul = dog Rab7 wildtype GTP binding, inhibitors and activators; GST-Rab7 beads, fluorescent GTP binding, flow cytometry; actives lie on both sides; untreated = 100%, excess cold GTP = 0%; GTP binding activity (percent of control), % at 10 µM; hit rate 0.055% among 190,000;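 active = fluorescent GTP binding to Rab7 beads changed by at least 20 points from the 100% baseline, either direction, mostly lower; inconclusive = compound itself probably fluorescent, or too few beads counted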;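 also: median green fluorescence of bound Bodipy-FL-GTP per Rab7 bead population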
# HRas wt GTP = human HRas wildtype GTP binding, change in either direction | AID 759 | hit rate 0.14% among 190,000 | P01112 | GTP binding activity, % at 10 µM | GST-Ras wt beads, Bodipy-FL-GTP binding, flow cytometry; actives lie on both sides;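 active = GTP binding activity at least 20% away from the 100% baseline, either lowered as inhibitor or raised as activator; inconclusive = flagged as likely green fluorescent, judged across all proteins in the well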;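 also: 0% = unlabeled GTP competition control and 100% = no-compound control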
# Target sequence (P01112 whole entry, looked up): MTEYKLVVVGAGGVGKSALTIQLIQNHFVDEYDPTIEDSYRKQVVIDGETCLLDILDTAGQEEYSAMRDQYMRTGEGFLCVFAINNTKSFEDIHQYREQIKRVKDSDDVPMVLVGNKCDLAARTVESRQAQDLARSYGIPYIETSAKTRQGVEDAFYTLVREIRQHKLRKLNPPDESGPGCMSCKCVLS
# * marks the source's active call; other numbers are inactive results; ? = inconclusive; [ ] = dose if it differs, or a comment. A selection: hits, their analogues and other compounds. The true share with any hit is near 0.4%.
SMILES,Rab2 wt GTP,Rac1 wt modul,Cdc42 wt,Rac1 act GTP bind,Rab7 wt modul,HRas wt GTP
O=C(c1ccccc1SCc1ccccc1)N1CCOCC1,100,103,98,98,107,98
C/C=C/c1ccccc1OCc1ccc(C(=O)O)o1,149*[activator],194*[activator],161*[activator],146*[activator],134*[activator],145*[activator]
CCOC(=O)c1ccccc1NC(=O)Cn1c(-c2nonc2N)nc2ccccc21,100,103,99,98,104,100
OCCC1CN(CC(c2ccccc2)c2ccccc2)CCN1C1CCCC1 (centres undefined),98,102,99,98,99,97
N#Cc1c2c(c(-c3ccccc3Cl)[nH]c1=S)CCCC2,86,80,79*,80,91,85
CC(C)CCn1c(CN2CCN(Cc3ccccc3)CC2)nc2c1c(=O)n(C)c(=O)n2C,123*[activator],159*[activator],156*[activator],120*[activator],105,116
Cc1ccc2c(c1)c1nnc(SCC(=O)N3CCCc4ccccc43)nc1n2CC(=O)O,66*,66*,64*,82,84,67*
COc1cccc2c(SCC(=O)N/N=C/c3ccccc3)cc(C)nc12,97,96,99,95,99,94
COc1ccc(C2CC(c3ccccc3)=NN2C(=O)COC(=O)c2nc3nccc(C)n3n2)cc1 (centres undefined),96,101,95,97,95,97
COc1cccc(-n2nnnc2S(C)(=O)=O)c1,85,85,72*,70*,92,90
Nc1nonc1C(=O)NCCN=Cc1cc(Cc2ccccc2)cc(Br)c1O,122*[activator],128*[activator],125*[activator],119,114,117
Cc1nn(Cc2ccccc2)c(C)c1NC(=O)CSc1nc2c(c(C(F)(F)F)n1)CCc1ccccc1-2,83,75*,84,88,92,85
Oc1ccc(/C=N/NC(=S)N/N=C/c2ccc(O)cc2)cc1,85,71*,82,88,94,87
Nc1c([N+](=O)[O-])cc(-c2cnc[nH]2)cc1[N+](=O)[O-],77*,84,77*,88,94,78*
CC1=Nn2c(nnc2-c2ccco2)SC1,99,100,99,99,96,99
O=c1[nH]c(N/N=C/c2ccc(O)cc2)nc2ccccc12,77*,77*,83,89,91,76*
Cc1ccc(NC(=O)[C@@H](NC(=O)c2cccc(S(=O)(=O)N3CCOCC3)c2)C(C)C)cc1C,101,103,101,100,103,102
C/C(=N\Nc1ccc(S(N)(=O)=O)cc1[N+](=O)[O-])c1ccc2c(c1)OCO2,85,76*,84,88,97,89
Cn1nc(C(=O)NCc2cccnc2)c2ccccc2c1=O,99,100,96,98,96,98
COc1cc(/C=N/NC(=O)CN(Cc2ccco2)S(=O)(=O)c2ccccc2)ccc1O,81,77*,86,90,94,84
CC(C)C(=O)N1CCN(c2ccccc2NC(=O)c2cccc(Cl)c2)CC1,111,121*[activator],116,108,108,112
O=S(=O)(Nc1cc(Sc2ncn[nH]2)c(O)c2ccccc12)c1ccccc1,91,78*,95,89,91,92
COc1ccc(Cl)cc1S(=O)(=O)Oc1ccc(NC(C)=O)cc1,97,102,99,99,95,97
COc1ccc(/C=C2/N=C(SCC(=O)Nc3cc(C)on3)N(c3ccccc3)C2=O)cc1,82,77*,85,91,95,81
O=C(CCCCCNC(=O)c1ccccc1)N=Nc1c(O)[nH]c2c(Br)cc(Br)cc12,98,99,92,90,112,97
SMILES,Rab2 wt GTP,Rac1 wt modul,Cdc42 wt,Rac1 act GTP bind,Rab7 wt modul,HRas wt GTP
O=c1c2ccccc2nc2c3ccccc3c(Cl)nn12,78*,69*,80,85,86,81
COc1cccc(Oc2nnnn2-c2ccccc2)c1,99,104,99,99,98,99
Cc1ccc2c(c1)c1nnc(SCC(=O)Nc3cccc(Cl)c3C)nc1n2CC(=O)O,83,74*,82,83,89,82
Cn1nc(C(F)(F)F)c(CO)c1Sc1ccc(F)cc1,98,98,93,97,101,97
Cc1ccn2c(NCc3ccc4c(c3)OCO4)c(-c3ccc(O)cc3)nc2c1,100,135*[activator],145*[activator],112,82,91
O=C(NC1CCCCC1)C(c1ccco1)N(Cc1ccco1)C(=O)c1ccco1 (centres undefined),98,100,100,98,98,64*
Cc1ccc(Cn2c(=N)c(C(=O)NCc3ccco3)cc3c(=O)n4ccccc4nc32)cc1,100,101,98,96,100,98
Cc1cccc(-c2nnc(NC(=O)c3ccc(N4C(=O)CCC4=O)cc3)s2)c1,103,113,107,101,101,105
COc1cc(/C=N/Nc2ccccc2C(F)(F)F)ccc1O,97,94,90,93,103,94
O=c1[nH]c(N/N=C\c2ccc(F)cc2)nc2ccccc12,98,90,94,95,100,98
O=C(COC(=O)C12CC3CC(CC(C3)C1)C2)Nc1nc2c(F)c(F)c(F)cc2s1,94,93,74*,96,93,94
NS(=O)(=O)c1ccc(Nc2nc(-c3ccc(F)cc3)cs2)cc1,95,96,102,96,100,97
N#Cc1c(-c2ccccc2Cl)cc(-c2ccccc2)[nH]c1=S,96,93,93,90,104,95
O=C(Nc1ccc2[nH]c(=O)[nH]c2c1)c1c(F)c(F)c(F)c(F)c1F,94,94,93,92,97,95
COc1ccc(CC2(CO)CCN(S(=O)(=O)c3c(C)nn(C)c3Cl)CC2)cc1,96,99,98,95,96,96
CCOc1ccccc1C1C(C(=O)OC)=C(N)OC2=C1C(=O)CCC2 (centres undefined),118,133*[activator],125*[activator],110,111,116
CCc1ccc(NC(=O)c2cc3c(C)nc4ccccc4c3o2)cc1,85,75*,85,89,91,87
CCOC(=O)c1c(NC(=O)C(=O)N/N=C/c2ccc(O)c(OC)c2)sc2c1CCCCC2,94,104,61*,98,98,98
O=C(CCc1nnc(-c2ccc3c(c2)OCO3)o1)N1CCC(c2ccc(F)cc2)C1 (centres undefined),82,88,81,79*,96,87
COc1ccc(/C=N/Nc2ncnc3sc(C)c(C)c23)cc1,96,96,93,95,97,96
CCC(C)/C(C)=N/NC(=O)CNS(=O)(=O)c1ccc([N+](=O)[O-])cc1 (centres undefined),101,102,102,99,102,102
CCOC(=O)c1cc(C(=O)OCC)c(=O)[nH]c1C,100,111,107,100,97,97

# High-throughput results from PubChem BioAssay.
